# Test results: PubChem BioAssay AID1006 (Sanford-Burnham Center for Chemical Genomics, 2008)
# Among all 200,000 compounds or so, about 3,000 (1.5%) were called active. Many of the other results were omitted from the sample, so actives are more common in it than they were. A number with no mark means an inactive call.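 The calls were made as follows: active = inhibition above about 50% when tested at 10 µM (limit read from the data); inactive = the rest.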
# Molecular target: Luciferin 4-monooxygenase (Photinus pyralis) (UniProt P08659)
# Assay: inhibition of purified FLuc reporter enzyme – biochemical, luminescence, ATPLite, artefact control for luciferase-based inhibitor screens, primary screen (AID 1006)
# Conditions: ATPLite firefly luciferase biochemical luminescence, 10 min; at 10 µM; hits give high values
# Sequence of Luciferin 4-monooxygenase (Photinus pyralis) (P08659 whole entry, looked up): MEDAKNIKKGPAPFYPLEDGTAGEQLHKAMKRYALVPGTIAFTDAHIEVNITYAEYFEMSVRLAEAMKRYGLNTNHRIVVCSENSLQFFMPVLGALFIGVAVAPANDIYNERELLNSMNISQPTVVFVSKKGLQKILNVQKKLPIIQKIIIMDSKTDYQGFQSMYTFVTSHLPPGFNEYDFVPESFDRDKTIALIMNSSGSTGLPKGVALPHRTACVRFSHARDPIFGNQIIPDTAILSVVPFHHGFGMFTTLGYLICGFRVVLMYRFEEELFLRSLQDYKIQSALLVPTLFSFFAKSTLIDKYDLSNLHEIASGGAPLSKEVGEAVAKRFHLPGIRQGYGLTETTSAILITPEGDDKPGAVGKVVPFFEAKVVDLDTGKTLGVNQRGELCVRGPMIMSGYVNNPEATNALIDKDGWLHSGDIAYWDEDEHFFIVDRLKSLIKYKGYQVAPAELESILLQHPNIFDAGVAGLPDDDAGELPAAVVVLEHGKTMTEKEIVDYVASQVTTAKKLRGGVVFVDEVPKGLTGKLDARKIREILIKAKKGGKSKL
row,Compound,inhibition
1,CCOc1ccc(N2C(=O)CN(c3cccc4ccccc34)C2=S)cc1,-3.3%
2,CCCCOC(=O)c1[nH]c(C)c(C(=O)OC)c1C,15.4%
3,CC(C)CCC(C)NC(=O)c1ccc2nccnc2c1 (configuration not stated),2.8%
4,Cc1ccc(-c2cc(N)on2)cc1,17.5%
5,CCOC(=O)C(C)Sc1nc2ccccc2c(=O)n1CC1CCCCC1 (configuration not stated),1.4%
6,COc1ccc(/C=C/CN2CCCC(C(=O)c3cc(F)ccc3F)C2)cc1 (configuration not stated),-1.7%
7,CC(=O)c1ccc(N2CCN(S(=O)(=O)c3c(C)[nH]c(=O)[nH]c3=O)CC2)cc1,-3%
8,CCc1ccc2oc(-c3ccc(N)cc3)nc2c1,80.7% (active)
9,OC(CNCc1ccc(Cl)c(Cl)c1)c1ccccc1 (configuration not stated),-8.3%
10,C/C(=N/N1CCN(Cc2cccc3ccccc23)CC1)c1cccnc1,-5.7%
11,CC(=O)Nc1ccc(-c2cn3cccnc3n2)cc1,6.6%
12,Brc1ccc2nc(N3CCCC3)sc2c1,35.9%
13,COc1cccc(/C=C/C(=O)Nc2ccc3c(c2)OCCO3)c1,86.5% (active)
14,CCn1c(/C=C/c2ccc([N+](=O)[O-])o2)nc2ccccc2c1=O,-6.1%
15,CCNS(=O)(=O)c1ccc(NC(=O)c2cncc(Br)c2)cc1,-4.2%
16,c1ccc2c(NC3C4CC5CC(C4)CC3C5)nc(N3CCOCC3)nc2c1 (configuration not stated),-8.2%
17,CCOC(=O)C1=C(CC)Nc2ccccc2N=C1N,-6.8%
18,O=C(Oc1ccccc1)c1ccc2nccnc2c1,13.3%
19,CN1CCCC(OC(=O)COc2ccc(Br)cc2)C1 (configuration not stated),-7.7%

row,Compound,inhibition
1,COc1ccc2nc(Nc3nc(-c4cc5ccccc5oc4=O)cs3)sc2c1,40.7%
2,Cc1ccc(-c2nc3ccccc3[nH]2)cc1NC(=O)c1sc2ccccc2c1Cl,-3%
3,O=C(CSc1nc2ccccc2[nH]1)c1cccs1,5.4%
4,COc1ccc(/C=C/C(=O)Nc2ccc(C34CC5CC(CC(O)(C5)C3)C4)cc2)cc1OC,57.2% (active)
5,CCc1ccc(NC(=O)C(=O)N/N=C(\C)CC(=O)NCCOC)cc1,10.5%
6,COc1cccc(OC)c1C(=O)NC(=S)NCc1ccco1,-2.1%
7,CCN(CC)CCNC(=O)c1ccc(NC(=O)c2c(F)cccc2Cl)cc1,-2%
8,Clc1cccc(N=C2NN=C(c3ccc4c(c3)OCCO4)CS2)c1,51.5% (active)
9,Cc1ccc(C2=C/C(=C\c3cccnc3)C(=O)O2)cc1,52.2% (active)
10,Cn1cnnc1SCC(=O)NNC(=O)COc1ccc(Br)cc1,3.3%
11,O=C(CC1CCCCC1)NCc1ccc(F)cc1,-3.7%
12,O=C(c1cncc(Br)c1)N1CCN(c2ccc([N+](=O)[O-])cc2)CC1,-0.9%
13,CCCCOc1ccc(N(CC(=O)NC(C)C)C(=O)CCC(=O)Nc2ccccn2)cc1,-9.9%
14,Cc1ccc(N(CC(=O)Nc2cccc(N(C)S(C)(=O)=O)c2)S(C)(=O)=O)cc1,1.1%
15,COc1ccc(Br)cc1C(=O)NC(=S)Nc1cc(-c2nc3ccccc3[nH]2)ccc1C,2.5%
16,Cc1ccsc1C(=O)OCC(=O)c1cc2ccccc2o1,1.6%
17,CC1(C)C2CC=C(/C=N/NC(=O)C3CC3)C1C2 (configuration not stated),-0.4%
18,COCc1nnc(NC(=O)c2ccc3c(c2)OCO3)s1,58.9% (active)
19,Cc1ccc(-n2c(C)cc(C(=O)CN3C(=O)C(=O)N(C4CCCC4)C3=O)c2C)cc1,-7.1%

row,Compound,inhibition
1,Cc1ccc(NC(=O)C(=O)NCc2ccc(/C=N/NC(=O)c3c(C)nc4cc(C)ccn34)o2)cc1,70.8% (active)
2,C/C(=N\OC(=O)c1ccccc1)c1c(C)nc2cc(C)ccn12,-3.4%
3,O=C(CCN1C(=O)C2C3C=CC(C3)C2C1=O)Oc1ccc2ccccc2c1 (configuration not stated),-3.9%
4,O=C(COC(=O)c1n[nH]c2ccccc12)NCc1ccccc1,-1.4%
5,CCCn1nc(Oc2nc(NC(C)C)nc(N(C)C)n2)ccc1=O,-7.4%
6,CC(=O)c1sc(N/N=C\c2ccc(C)cc2)nc1C,-5.2%
7,O=C1CCCc2c1nc(-c1cccc(Cl)c1)n2O,-1.6%
8,CC(=O)c1sc(NC(=O)c2cccc3ccccc23)nc1C,-4.9%
9,CC(C)c1nc(-c2ccccn2)no1,-5.3%
10,CCOC(=O)c1ccc(NC(=O)C2CC(=O)Nc3nc4ccccc4n32)cc1 (configuration not stated),0.7%
11,Cc1ccccc1N1C(=O)C(Oc2ccc(Cl)cc2)C1CNCC1CCCO1 (configuration not stated),-3.1%
12,Brc1ccc(-c2csc(N/N=C/c3ccc4c(c3)OCO4)n2)cc1,-0.1%
13,COCC1CCCN(Cc2nc(-c3ccc4c(c3)OCO4)no2)C1 (configuration not stated),0.8%
14,COc1cccc(-c2nc3cc(C)ccc3o2)c1,82.8% (active)
15,CCOc1ccc(C(=O)Nc2ccncc2)cc1,11.8%
16,O=C(C1=C[C@H](C2CC2)C[C@H](OCc2ccc(CO)cc2)O1)N1CCN(Cc2ccccc2)CC1,-13.1%
17,c1ccc(Nc2nc(N3CCOCC3)c3ccccc3n2)cc1,2%
18,Cn1c(=O)n(Cc2ccco2)c(=N)c2c3c(sc21)CCCC3,-0.5%
19,CCOc1ccc(N=Cc2c(O)n(-c3cccc(C)n3)c(=O)c3ccccc23)cc1,-1%
